ALDH1A1 inh – qHTS Assay for Inhibitors of Aldehyde Dehydrogenase 1 (ALDH1A1). actives 7.3% (n = 220,000). Aldehyde dehydrogenase 1A1 (Homo sapiens), P00352. Potency, µM (top dose mostly 75.3 µM), most hits filed as inhibitors. AID 1030, 2008. Purified ALDH1A1, NADH fluorescence, propionaldehyde substrate
Target sequence (P00352 whole entry, looked up): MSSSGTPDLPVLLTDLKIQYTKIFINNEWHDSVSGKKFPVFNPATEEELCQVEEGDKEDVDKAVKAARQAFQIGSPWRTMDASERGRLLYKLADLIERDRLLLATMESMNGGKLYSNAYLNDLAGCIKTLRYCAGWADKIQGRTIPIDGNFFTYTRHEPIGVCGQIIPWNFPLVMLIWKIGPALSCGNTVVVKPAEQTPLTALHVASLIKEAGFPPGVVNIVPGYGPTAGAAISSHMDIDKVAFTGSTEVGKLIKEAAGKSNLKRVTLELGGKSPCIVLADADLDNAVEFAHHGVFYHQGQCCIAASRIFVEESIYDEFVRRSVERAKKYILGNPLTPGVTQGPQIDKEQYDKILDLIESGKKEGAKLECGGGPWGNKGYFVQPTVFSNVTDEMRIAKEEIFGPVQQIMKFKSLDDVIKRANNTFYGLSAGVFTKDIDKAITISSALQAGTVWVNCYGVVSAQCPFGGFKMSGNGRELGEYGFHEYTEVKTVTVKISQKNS
HPGD block – qHTS Assay for Inhibitors of HPGD (15-Hydroxyprostaglandin Dehydrogenase); 15-hydroxyprostaglandin dehydrogenase [NAD(+)] (Homo sapiens), P15428; purified HPGD, NADH fluorescence kinetic, PGE2 substrate; Potency, µM, usual class: inhibitors; actives 4.3% (n = 150,000); AID 894, 2007
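NADH formation kinetics: reaction with 30 uM PGE2 and 1 mM NAD+ (final), 20 nM enzyme, Tris-HCl pH 8 with Tween 20, after 15 min compound preincubation at room temperature. Fluorescence change, last versus first of five reads.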
PNC assembly inh – High Content Assay for Compounds that inhibit the Assembly of the Perinucleolar Compartment; PC3M PTB-GFP, PNC prevalence imaging, 16 h; active compounds read low; activity change (PNC), negative = inhibition, % at 10 µM; actives 3.1% (n = 140,000);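 active means readout at or below -70, meaning at least 70% loss of cells showing the perinucleolar compartment, a nuclear body marking cancer cells; inconclusive means readout between -30 and a set limit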
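PC3M cells stably expressing PTB-GFP, 750–1000 cells/well, treated 16 h at 37 °C with compound (23 nl of library stock), in duplicate. After paraformaldehyde fixation and Hoechst stain, imaged at 20x; PNC prevalence scored by image analysis.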
Each line names hits and unclear results; the compound was inactive in the other large screens. In the library only some 11% were active in any assay of this set; here they are far more common. Unless noted, the call rests on the fitted dose curve; in most records, active means well fitted inhibition curve with a large enough effect (not every such curve was filed as active); inconclusive means small, poorly fitted or top-dose-only effect, or another doubt; inactive means no such curve, though single readings can be large or run the other way.

Cc1ccc(CNC(=O)c2ccc3c(=O)n(CCCN4CCCC4=O)c(=S)[nH]c3c2)cc1	ALDH1A1 inh inconclusive
CCOC(=O)c1cnn(-c2ccc([N+](=O)[O-])cc2)c1N	none (no result: HPGD block, PNC assembly inh)
Cn1c(=O)n(CCc2ccccc2)c(=O)c2c1nc1n2CCCN1Cc1ccccc1	ALDH1A1 inh inconclusive
CC1(C)CC2CC(C)(CN2C(=O)COC(=O)c2ccc(Cl)c(N)c2)C1 (stereo not drawn)	none
CN(C)S(=O)(=O)c1cccc(NC(=O)c2cc3ccccc3o2)c1	ALDH1A1 inh inconclusive, PNC assembly inh inconclusive
CCn1nnnc1SCC(=O)Nc1ccc2c(c1)OCCO2	ALDH1A1 inh inconclusive
O=C(O)/C=C/C(=O)Nc1ccc(Oc2ccc(NC(=O)/C=C/C(=O)O)cc2)cc1	ALDH1A1 inh inconclusive
O=C(O)c1cc(-c2ccco2)[nH]n1	PNC assembly inh -89
COc1cc2c(cc1OC)[C@H](C)N(CC1C(=O)O[C@@H]3C[C@@]4(C)CCC[C@H](C)[C@@]45OC5[C@H]13)CC2 (stereo partly drawn)	none (no result: PNC assembly inh)
O=S(=O)(Nc1ccc(-c2csc(-c3ccccc3)n2)cc1)c1ccccc1	none
O=C(NN1C(=O)C2C(c3ccccc3)C=CC(c3ccccc3)C2C1=O)c1ccncc1 (stereo not drawn)	none (no result: HPGD block, PNC assembly inh)
O=C(N/N=C(\Cc1ncc[nH]1)c1ccccc1)c1cccnc1	none (no result: HPGD block, PNC assembly inh)
CCOC(=O)c1ccccc1NC(=O)CSc1nnnn1C1CCCCC1	ALDH1A1 inh 3.5µM (no result: HPGD block)
CCCCC(=O)NCCc1cc2c(OC)ccc(OC)c2[nH]c1=O	none
CCOC(=O)CC(N)c1cccc([N+](=O)[O-])c1 (stereo not drawn)	none (no result: HPGD block, PNC assembly inh)
C=CCSc1nnc(C)c(/C=C/Nc2ccc(Cl)cc2)n1	none (no result: HPGD block, PNC assembly inh)
CCCCNC(=O)/C(C#N)=C/c1ccc2c(c1)OCCO2	ALDH1A1 inh 6.3µM, HPGD block inconclusive
O=C1/C(=C\c2ccco2)SC(=S)N1C1CCS(=O)(=O)C1 (stereo not drawn)	ALDH1A1 inh 22µM (no result: HPGD block, PNC assembly inh)
CCO[C@@H]1OC(C(N)=O)=C[C@H](c2ccc3c(c2)OCO3)[C@H]1CCCO	none (no result: HPGD block, PNC assembly inh)
CCCc1ccc(-c2c(C)sc(N)c2C#N)cc1	ALDH1A1 inh 20µM
COc1ccc(C2C(C#N)=C(N)OC3=C2C(=O)CCC3)cc1OC (stereo not drawn)	none (no result: HPGD block, PNC assembly inh)
Cc1ccccc1C(=O)NCc1nnc(SCC(=O)N2CCN(c3ccccc3)CC2)n1C	ALDH1A1 inh 10µM, PNC assembly inh inconclusive
Cc1cccc(C)c1NC(=O)CNCC(=O)N(C)C	none (no result: HPGD block, PNC assembly inh)
CCOC(=O)C1=C(N)N2C(=O)CSC2=C(C(=O)OC)C1	ALDH1A1 inh inconclusive (no result: HPGD block)
N#Cc1c(Sc2ncc(C(F)(F)F)cc2Cl)nsc1C/C=N\OCc1c(F)cccc1Cl	ALDH1A1 inh inconclusive
O/N=C(\c1ccc(Cl)cc1)c1cc2ccccc2o1	HPGD block 25.1µM, PNC assembly inh inconclusive
O=C(NC(=S)Nc1ccccc1)c1csnn1	ALDH1A1 inh 7.9µM, PNC assembly inh inconclusive
COc1ccccc1OC(C)C(=O)NNC(=S)NC1CCCC1 (stereo not drawn)	none (no result: HPGD block, PNC assembly inh)
CC1(C)CC(NC(=O)c2ccc3c(c2)OCO3)CC(C)(C)N1	none
CN(C)c1ccc(C(=S)Nc2ccccc2)cc1	ALDH1A1 inh inconclusive
CC1(C)N=C(/C=N/O)CN1O	none
CCOC(=O)c1ccc(Nc2ncnc3nc[nH]c23)cc1	HPGD block inconclusive
COC(=O)[C@@H](N)Cc1ccc(O)c(O)c1	none (no result: PNC assembly inh)
CN(Cc1ccco1)C(=O)c1c[nH]c2ccc(S(=O)(=O)Nc3ccc4c(c3)OCCO4)cc2c1=O	ALDH1A1 inh 22µM, HPGD block 18µM
CCN(CC)c1ccc(/C=N/NC(=S)NCc2ccccc2)cc1	ALDH1A1 inh inconclusive, HPGD block inconclusive
CS(=O)(=O)ON=C1CCN(S(=O)(=O)c2ccccc2)CC1	none (no result: HPGD block, PNC assembly inh)
COC(=O)C1Sc2[nH]c(=O)sc2C(c2ccc(Cl)cc2)C1C(=O)OC (stereo not drawn)	ALDH1A1 inh 11.2µM
Cc1ccc(S(=O)(=O)/N=C(/NC(=S)Nc2cccc(C)c2)c2ccccc2)cc1	ALDH1A1 inh 13µM, HPGD block 20µM
O=C(Nc1cc(C(F)(F)F)ccc1Cl)C(Sc1nnc(-c2cccs2)o1)c1ccccc1 (stereo not drawn)	ALDH1A1 inh 1µM (no result: HPGD block)
O=C(N/N=C/c1cn(-c2ccccc2)nc1-c1cccnc1)c1cccnc1	none (no result: HPGD block, PNC assembly inh)
COc1ccc(OCCN2CCN(C3CC(=O)N(CCC(C)C)C3=O)CC2)cc1 (stereo not drawn)	none
CN(Cc1ccccc1)C(=S)NC(=O)c1ccc(-c2ccccc2)cc1	ALDH1A1 inh inconclusive, HPGD block 14µM, PNC assembly inh inconclusive
